Laboratory results published in ChEMBL document CHEMBL3988442, “University of Dundee, Small-Polar-MMV Screening Library” (2021).
In all, about 48,000 compounds went through this assay and about 13,000 (27%) showed an effect of 50% or more. Some of the results follow.

Each compound was assayed on Wolbachia pipientis (assay: Anti-Wolbachia Cell-Based Screen). Conditions: 5 µM.
Format: functional
Set-up: scale not given: in the data most compounds retested in dose-response had high values

| SMILES | Percent Effect [%] |
| --- | --- |
| CN1CCN(C(=O)NCCc2ccc(F)cc2)[C@H]2CS(=O)(=O)C[C@H]21 | 8.781 |
| CN(C)c1ccc(C(=O)N2CCCC(n3cncn3)C2)nn1 (centres undefined) | 102.9 |
| COC(=O)CCC(=O)N1CCc2nc(C(=O)N(C)C)sc2CC1 | -18.4 |
| CC(C)c1cc(N[C@H](C(N)=O)C(C)C)n2nccc2n1 | -22.97 |
| Cc1ccc(NC(=O)c2ccc(CC3CC(=O)NC3=O)cc2)cc1O (centres undefined) | -14.91 |
| Cc1nc(CN2C(=O)CCC23CCN(c2ncccn2)CC3)cs1.O=C(O)C(F)(F)F | 11.75 |
| O=C(O)C(F)(F)F.O=C1CC2(CCCCN2C(=O)Cc2ccccc2)CN1c1cccnc1 (centres undefined) | -0.631 |
| CC(=O)c1cc(Br)cc(F)c1OCC(=O)NC(C)C | 60.24 |
| COCC1N(C(=O)c2ccco2)[C@H]2CC[C@]1(O)CC2 (some centres undefined) | 106.6 |
| O=C1CC(Cc2ccc(NC(=O)c3cccc(F)c3)cc2)C(=O)N1 (centres undefined) | -11.36 |
| CC(NC(=O)c1cc2n(n1)CCCN(C)C2)c1cn2ccsc2n1 (centres undefined) | -3.947 |
| CC(CNS(=O)(=O)c1cccc(Cl)c1)N1CCN(C)CC1 (centres undefined) | 3.313 |
| O=C(Nc1cc(C2CCOCC2)[nH]n1)c1ccc(Cl)cn1 | -26.34 |
| Fc1cccc(-c2c[nH]c([C@@H]3COCCN3C3CCOCC3)n2)c1 | 5.513 |
| CCc1nn(C)c(Cl)c1CN1CCC(Cc2nncn2C)CC1 | 1.908 |
| Cc1ccccc1C(=O)NC[C@@H]1CCN(C(=O)C2(O)CCCC2)C[C@H]1O | -6.733 |
| Cc1ccc(CN2CCS(=O)(=O)C(C)(C)C2)cc1C | 113.6 |
| CC(C)(C)Cc1nnc(NCc2ccsc2)o1 | -6.79 |
| Clc1ccc(C2(NCc3noc(C4CC4)n3)CCCC2)cc1 | 6.408 |
| O=C(Cc1ccsc1)N1CCCC2(COCCN(CC3CC3)C2)C1.O=C(O)C(F)(F)F (centres undefined) | -6.273 |
| Cc1nn(C)cc1CN1CCC(c2ncc(Cl)cc2S(C)(=O)=O)CC1 | 110.1 |
| CCS(=O)(=O)CC(C)NC(=O)N(C)Cc1cc(Cl)cn1C (centres undefined) | -1.914 |
| CCOc1ncccc1-c1cc2c(cc1C(N)=O)OCO2 | 2.212 |
| CC1c2ccsc2CCN1Cc1cc2c(cc1O)OCO2 (centres undefined) | 137.7 |
| O=S(=O)(C1CC1)N1CCn2c(Cn3cccn3)cnc2C1 | 7.108 |
| CCC(C)(N)c1nc(=O)c(C)c(C)[nH]1 (centres undefined) | -33.14 |
| CCCNC(=O)C1(Cc2cc(-c3ccccc3)no2)CCN(C(C)=O)C1 (centres undefined) | 76.91 |
| COc1ccccc1OC1(C(=O)O)CCN(c2nccnc2C)CC1 | -2.671 |
| Cc1cc(CN2CCN(CC(=O)NC3(C#N)CCCCC3)CC2)on1 | 3.175 |
